Data on 14 molecules can be found in PMC12136788.

Positions count from the first letter of the chain named. Over roughly 24,000 sequences, “enrichment r” has its median near 0.99; the highest 2% begin near 3.7. The entries come from a sample that favours the highest values as a whole.

The chains are these.
T1: UNK ZnF1-3 (human, UniProt Q9C0B0 31-174)
T1 sequence: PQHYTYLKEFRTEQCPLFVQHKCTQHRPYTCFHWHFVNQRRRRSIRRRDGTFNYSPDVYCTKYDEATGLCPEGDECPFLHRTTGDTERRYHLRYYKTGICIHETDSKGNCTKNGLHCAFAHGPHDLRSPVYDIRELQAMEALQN

B1: chr8:4269914:4269915:-_ENSMUSG00000002949_ENSMUST00000149827|mus_mus|motif|central (ssRNA)
RNA: GGGAGUUCUACAGUCCGACGAUCCUUCUUGGCCUCAUCUCGGAACUUUUUUAUACUUUCUUUCAUCUCUUUGUUUUUGGCGGAUUCUUGUUUGAUGUUAUCUAGCAAGCCUGACAAAAACCCUUUUCUGCUCCCAGAAGAAUACAACAGAGGAUUGAGCAUCA
B2: 19721883_19722003_1295_CDS_ENSMUSG00000050428_ENSMUST00000053109|mouse|control|control (ssRNA)
RNA: GGGAGUUCUACAGUCCGACGAUCAGGGCUCACUGUCAGGCACACAGUCUCUUCCUUCACGUUCUUGGUGCCAUCUUUGCCAAAGAAGAUGCACGCAUCCACUACACCUGUUACCACCACAUCUACAUGGAAUCCUGAUGCACCCAACAGAGGAUUGAGCAUCA
B3: chr18:56819859:56819860:+_ENSG00000166562_ENST00000588875|hu_mus|hu_hu_hu_mus_True|18_38 (ssRNA)
RNA: GGGAGUUCUACAGUCCGACGAUCAACCUUGAUUACUCUGUGAACUAUCGGAAUGUCUCUUCCUUCAACCUUAAAAACAACUAUUUCACCAGCUCUGAUUGGGUCUUCCCGGAAAUUUGUGAGGAACAGCAGAUCUCCUCUGUGCAACAGAGGAUUGAGCAUCA
B4: chr6:128323885:128323886:+_ENSMUSG00000001517_ENSMUST00000073316|mus_mus|motif|central (ssRNA)
RNA: GGGAGUUCUACAGUCCGACGAUCAGGGUCCUCCUCCAGGCCAGGGAAACUGAUGUCUAGAAGGAUCUUGCUGAGGCGGUCAUUCAUUGUGUCCAGGACAAGGCCUUCUGUGAGAGAACGGUUGGCUGAAAGGCUGGGAAUCUGCAACAGAGGAUUGAGCAUCA
B5: chr12:48459454:48459455:-_ENSG00000079387_ENST00000551330|hu_mus|motif|central (ssRNA)
RNA: GGGAGUUCUACAGUCCGACGAUCUGCUUUCUGCUCUUCAAUCCGGCGCAAUCUUUCCCGAGCUCGAGAGUCAUAAACGCGGGUUAAUUCUUUGAUCCAUAGCUCUGCCUGGAAGAACGUAGGGCUGGAAGCUGGAGUCUGAGACAACAGAGGAUUGAGCAUCA
B6: 55347689_55347809_2221_3pUTR_ENSMUSG00000021488_ENSMUST00000099490|mouse|control|control (ssRNA)
RNA: GGGAGUUCUACAGUCCGACGAUCACUCAGCAGUUUCAGGCUCCAUUGUCUUGGUAGAACCCAUUAAAUGGUCUGCAUGGGAAUUAGUAAUGAGGGAUUUCUGUUUCUCUUUUAUCCUGUUUGUGACAGGAUAUCUAGAAUACUCAACAGAGGAUUGAGCAUCA
B7: chr3:122152592:122152593:-_ENSG00000114030_ENST00000344337|hu_mus|motif|central (ssRNA)
RNA: GGGAGUUCUACAGUCCGACGAUCAUUUGUGAUGGCCCAAGCAGCUUCCUUCCUUGUCCGGAACUCUGCUGUUUGCAAUAUACGGAUAAGAGCUGGGAACAUGUUAGCAUCUAUCACAGUCUGGAUCUGUGCCCUAUUUCCAGCCAACAGAGGAUUGAGCAUCA
B8: chr17:60770872:60770873:+_ENSG00000011028_ENST00000303375|hu_hu|hu_hu_hu_mus_True|1_38 (ssRNA)
RNA: GGGAGUUCUACAGUCCGACGAUCUCUUUAAAAAAAAAAAAAAAAAGACAAACAAUAAUAGCACAUUUCGAGAAUCAAGAACUACAAUAGAGGGUCCAUGUCUUCGAUUUGUUCACAUCGUCCUGCACUGGGACACGACCAGGACAACAGAGGAUUGAGCAUCA
B9: chr17:60770872:60770873:+_ENSG00000011028_ENST00000303375|hu_hu|hu_hu_hu_mus_True|18_68 (ssRNA)
RNA: GGGAGUUCUACAGUCCGACGAUCUCUUUAAAAAAAAAAAAAAAAAGACAAACAAUAAUAGCACAUUAUUUAAAAAAAGAACUACAAUAGAGGGUCCGCUUUGAGUUUUUGUUCACAACAUUGUCCCCUGGGACACGGGGACUGCAACAGAGGAUUGAGCAUCA
B10: chr17:60770872:60770873:+_ENSG00000011028_ENST00000303375|hu_hu|hu_hu_hu_mus_True|58_68 (ssRNA)
RNA: B9 RNA with A77U, G78C, A86G, A117U, A119G, U121C, G122C, C124G, C126A
B11: chr17:60770872:60770873:+_ENSG00000011028_ENST00000303375|hu_hu|hu_hu_hu_mus_True|1_68 (ssRNA)
RNA: GGGAGUUCUACAGUCCGACGAUCUCUUUAAAAAAAAAAAAAAAAAGACAAACAAUAAUAGCACAUUAUUUAAAAAAAGAACUACAAUAGAGGGUCCGCUUUGAGUUUUUGUUCACAUCGUCCUGCACUGGGACACGACCAGGACAACAGAGGAUUGAGCAUCA
B12: chr17:60770872:60770873:+_ENSG00000011028_ENST00000303375|hu_hu|hu_hu_hu_mus_True|1_18 (ssRNA)
RNA: GGGAGUUCUACAGUCCGACGAUCUCUUUAAAAAAAAAAAAAAAAAGACAAACAAUAAUAGCACAUUUCGAGAAUCAAGAACUACAAUAGAGGGUCCGCUUUGAGUUUUUGUUCACAACAUUGUCCCCUGGGACACGACCAGGACAACAGAGGAUUGAGCAUCA
B13: chr17:60770872:60770873:+_ENSG00000011028_ENST00000303375|hu_hu|hu_hu_hu_mus_True|28_68 (ssRNA)
RNA: GGGAGUUCUACAGUCCGACGAUCUCUUUAAAAAAAAAAAAAAAAAGACAAACAAUAAUAGCACAUUAUUUAAAAAAAGAACUACAAUAGAGGGUCCGCUUUGAGUUGUCCAUGUUCUCGUCCUGCACUGGGACACGGGGACUGCAACAGAGGAUUGAGCAUCA
B14: chr17:60770872:60770873:+_ENSG00000011028_ENST00000303375|hu_hu|hu_hu_hu_mus_True|68_68 (ssRNA)
RNA: B9 RNA with A117U, A119G, U121C, G122C, C124G, C126A

This experiment has as its target T1, UNK ZnF1-3. Put plainly: nsRBNS (natural sequence RNA bind-n-seq); RBNS binding buffer (assumed for nsRBNS): 25 mM Tris pH 7.5, 150 mM KCl, 3 mM MgCl2, 0.01% Triton X-100, 500 ug/ml BSA, 20 U/ml SUPERase-In, 4 C; UNK is unkempt and MSI1 is Musashi-1; names of the RNAs are library labels; protein concentration not given here; high values mean tight binding.
With B1, the binding signal was determined as 0.472 enrichment R.
In the case of B2, the binding signal worked out at 1.01 enrichment R.
The molecule B3 yielded a binding signal of 0.803 enrichment R.
B4: the binding signal was 1.01 enrichment R.
Molecule B5 registered a binding signal of 1.03 enrichment R.
The figure for B6 is 0.567 enrichment R.
As to B7, the binding signal came out at 0.808 enrichment R.
B8 showed a binding signal of 2.39 enrichment R.
In the case of B9 it was 4.47 enrichment R; in that of B10, 4.95 enrichment R.
The molecule B11 registered a binding signal of 3.57 enrichment R.
The figure for B12 is 3.43 enrichment R; for B13 it is 4.92 enrichment R; for B14 it is 4.87 enrichment R.
